System: Plasmodium falciparum
Test: GSK_TCMDC: Inhibition of Plasmodium falciparum Dd2 in whole red blood cells, using parasite LDH activity as an index of growth. Test compounds present at 2uM
Type: functional

Which Inhibition does the source give for O=C(Nc1ccc(F)cc1)NC1CCN(c2ccnc3ccccc23)C1.O=C(O)C(F)(F)F (stereo not drawn) here?
The Inhibition was 2%.

How did the Inhibition turn out when CC(C)(C)COc1ccc2c(N)n[nH]c2c1.Cl was run?
The Inhibition was 8%.

Which Inhibition does the source give for CCN(CC)CCCNc1ncc2c(-c3ccc(NC(=O)Nc4cc(C(F)(F)F)ccc4F)cc3)nn(C)c2n1.O=C(O)C(F)(F)F here?
The Inhibition was 74%.

Which Inhibition does the source give for CC(C)C1c2ccc(O)cc2CC2C(=O)N(C3CCCCC3)C(=O)N21 (stereo not drawn) here?
Its Inhibition is 88%.

With O=c1cc(NCCCNCc2cc(Cl)cc(Cl)c2OCc2ccccc2)[nH]c2ccccc12 as the compound, how does the Inhibition read?
The Inhibition was 50%.

For NS(=O)(=O)c1cccc(N/C=C2\C(=O)Nc3ccc(S(=O)(=O)Cc4c(Cl)cccc4Cl)cc32)c1, which Inhibition is on record?
The Inhibition was 99%.

How did the Inhibition turn out when COc1ccc(NCc2cccc(-c3cccc(CNCCc4ccccc4)c3)c2)cc1.O=C(O)C(F)(F)F was run?
Its Inhibition is 14%.

For O=C(Nc1ccc(Cn2ncc(N3CCCNCC3)c(Cl)c2=O)cc1)Nc1cccc(Oc2ccccc2)c1.O=C(O)C(F)(F)F, which Inhibition is on record?
The Inhibition was 41%.

How did the Inhibition turn out when CC(=O)c1ccc(Nc2c(C(N)=O)cnc3cc(-c4c(C)noc4C)ccc23)cc1 was run?
Its Inhibition is 44%.

Cl.O=C(Nc1ccc(Cl)c(Cl)c1)N1CCc2ccc(OCCCN3CCCCC3)cc2CC1 was tested. Which Inhibition did it give?
The Inhibition was 0%.

With O=C(NC1CCN(Cc2ccccc2)CC1)c1cc(C(=O)NC2CCN(Cc3ccccc3)CC2)cc(C(=O)NC2CCN(Cc3ccccc3)CC2)c1 as the compound, how does the Inhibition read?
Its Inhibition is 100%.

How did the Inhibition turn out when Cc1cccc2nc(-c3cccc(-c4ccc(NC(=O)c5cnccc5C(F)(F)F)cc4)c3)[nH]c12 was run?
The Inhibition was 37%.

For CCOc1c(CCNCCCCNCCc2ccc3ccccc3c2OCC)ccc2ccccc12.CS(=O)(=O)O, which Inhibition is on record?
Its Inhibition is 87%.

How did the Inhibition turn out when CCCc1cc(Cc2cnc(N)nc2N)cc(OCCCCCC(=O)O)c1OC.Cl was run?
Its Inhibition is 2%.

For O=C(Nc1ccc(OC2CCN(Cc3ccsc3)C2)c(Cl)c1)c1ccco1.O=C(O)C(F)(F)F (stereo not drawn), which Inhibition is on record?
Its Inhibition is 96%.

How did the Inhibition turn out when CCOC(=O)c1ccc(NC(=O)c2ccccc2C(=O)O)cc1 was run?
The Inhibition was 0%.

With CC(=NNC(N)=O)C1=C(O)C(c2ccccc2)N(C2CCCCC2)C1=O (stereo not drawn) as the compound, how does the Inhibition read?
The Inhibition was 96%.

For O=C(/C=C/c1ccc(Cl)c(Cl)c1)NCCCCCN1CCCN(C(=O)Nc2ccc(OC(F)F)cc2)CC1, which Inhibition is on record?
The Inhibition was 0%.

For COc1cccc2c(NN=Cc3ccccc3F)ccnc12, which Inhibition is on record?
The Inhibition was 37%.

With Brc1ccccc1CNc1ccnc(NCCn2ccnc2)n1 as the compound, how does the Inhibition read?
Its Inhibition is 33%.

COC(=O)c1ccc(C2OC3(C(=O)c4ccccc4C3=O)C(OC)=C2Cl)cc1C(C)=O (stereo not drawn) was tested. Which Inhibition did it give?
Its Inhibition is 85%.

With O=C1Nc2cccc3c2C1(CCCCN1CCC(c2c(-c4ccc(F)cc4)[nH]c4ccccc24)CC1)CCC3 (stereo not drawn) as the compound, how does the Inhibition read?
The Inhibition was 28%.

For N#CN1CC[C@@H](OC(=O)N[C@@H]2C[C@H]2c2ccccc2)C1, which Inhibition is on record?
Its Inhibition is 56%.

How did the Inhibition turn out when Cl.O=C(NC1CCC(CCN2Cc3ccc(Br)cc3C2)CC1)c1cccc(-c2cccnc2)c1 (stereo not drawn) was run?
The Inhibition was 73%.

With Cc1cc(OCCCN2CCCCC2C)ccc1NC(=O)COc1ccc(Cl)cc1C(=O)c1cc(Cl)cc(C#N)c1 (stereo not drawn) as the compound, how does the Inhibition read?
Its Inhibition is 14%.

With COc1cccc(NC(=O)Nc2c(-c3cccc(C(F)(F)F)c3)c(C(F)(F)F)nn2C)c1 as the compound, how does the Inhibition read?
The Inhibition was 30%.

Which Inhibition does the source give for CCOC(=O)N/N=C/[C@H](CCc1ccccc1)NC(=O)[C@H](CC(C)C)NC(=O)c1cc2cccc(OC)c2o1 here?
The Inhibition was 58%.

For Fc1cccc(COc2ccc(-n3ccc4c(NCCCn5ccnc5)ncnc43)cc2Cl)n1, which Inhibition is on record?
The Inhibition was 29%.

For O=C(N[C@H]1CCN(Cc2ccc(OCCCN3CCCCC3)cc2)C1)c1ccc2ccccc2c1, which Inhibition is on record?
Its Inhibition is 32%.

Which Inhibition does the source give for COC(=O)c1cccc(CNCc2ccc(-c3cccc(-c4nc5ccccc5[nH]4)c3)cc2)c1.O=C(O)C(F)(F)F here?
The Inhibition was 46%.

Which Inhibition does the source give for O=C(C=Cc1ccc(Cl)c(Cl)c1)NCCCCCN1CCCC(CCCNC(=O)c2cccs2)C1 (stereo not drawn) here?
Its Inhibition is 0%.

How did the Inhibition turn out when O=C(Nc1ccccc1)N(Cc1ccccc1-c1cccc(CNCCc2ccccc2)c1)C1CCN(Cc2ccccc2)CC1.O=C(O)C(F)(F)F was run?
Its Inhibition is 59%.

Which Inhibition does the source give for CC(C)c1ccc2oc(-c3ccc(NC(=O)c4ccc([N+](=O)[O-])o4)cc3)nc2c1 here?
The Inhibition was 95%.

CCCCCC(C)C(C)c1cc(O)c2c(c1)OC(C)(C)C=C2c1cc[n+]([O-])cc1 (stereo not drawn) was tested. Which Inhibition did it give?
The Inhibition was 2%.

Which Inhibition does the source give for COCCNCc1ccc(-c2ccc(CNc3ccc4ncccc4c3)cc2)cc1.O=C(O)C(F)(F)F here?
Its Inhibition is 4%.

Cc1cc(C)c(C(=O)Nc2n[nH]c3nnc(-c4cccc(F)c4F)cc23)c(C)c1 was tested. Which Inhibition did it give?
The Inhibition was 0%.

COc1cc(Cc2cnc(N)nc2N)cc(OCC(C)(C)C(=O)O)c1OC was tested. Which Inhibition did it give?
Its Inhibition is 0%.

For COC(=O)c1cccc(NC(=O)NCCNc2ccnc(Nc3ccc(F)cc3)n2)c1, which Inhibition is on record?
The Inhibition was 5%.

How did the Inhibition turn out when Cc1nnc2c(NC(=O)NC3CCCC3)cc3cc(-c4ccc(CN5CCN(C)CC5)cc4)ccc3n12 was run?
The Inhibition was 91%.

System: HepG2
Test: GSK_TCMDC: Percent inhibition of human HepG2 cell line. Test compounds present at 10uM.
Type: functional

With O=C(Nc1ccc(F)cc1)NC1CCN(c2ccnc3ccccc23)C1.O=C(O)C(F)(F)F (stereo not drawn) as the compound, how does the Inhibition read?
Its Inhibition is 9%.

Which Inhibition does the source give for CC(C)(C)COc1ccc2c(N)n[nH]c2c1.Cl here?
The Inhibition was 31%.

For CCN(CC)CCCNc1ncc2c(-c3ccc(NC(=O)Nc4cc(C(F)(F)F)ccc4F)cc3)nn(C)c2n1.O=C(O)C(F)(F)F, which Inhibition is on record?
The Inhibition was 81%.

Which Inhibition does the source give for CC(C)C1c2ccc(O)cc2CC2C(=O)N(C3CCCCC3)C(=O)N21 (stereo not drawn) here?
The Inhibition was 2%.

With O=c1cc(NCCCNCc2cc(Cl)cc(Cl)c2OCc2ccccc2)[nH]c2ccccc12 as the compound, how does the Inhibition read?
Its Inhibition is 0%.

For NS(=O)(=O)c1cccc(N/C=C2\C(=O)Nc3ccc(S(=O)(=O)Cc4c(Cl)cccc4Cl)cc32)c1, which Inhibition is on record?
The Inhibition was 1%.

For COc1ccc(NCc2cccc(-c3cccc(CNCCc4ccccc4)c3)c2)cc1.O=C(O)C(F)(F)F, which Inhibition is on record?
Its Inhibition is 41%.

How did the Inhibition turn out when O=C(Nc1ccc(Cn2ncc(N3CCCNCC3)c(Cl)c2=O)cc1)Nc1cccc(Oc2ccccc2)c1.O=C(O)C(F)(F)F was run?
The Inhibition was 8%.

For CC(=O)c1ccc(Nc2c(C(N)=O)cnc3cc(-c4c(C)noc4C)ccc23)cc1, which Inhibition is on record?
The Inhibition was 0%.

Which Inhibition does the source give for Cl.O=C(Nc1ccc(Cl)c(Cl)c1)N1CCc2ccc(OCCCN3CCCCC3)cc2CC1 here?
Its Inhibition is 27%.

With O=C(NC1CCN(Cc2ccccc2)CC1)c1cc(C(=O)NC2CCN(Cc3ccccc3)CC2)cc(C(=O)NC2CCN(Cc3ccccc3)CC2)c1 as the compound, how does the Inhibition read?
Its Inhibition is 13%.

How did the Inhibition turn out when Cc1cccc2nc(-c3cccc(-c4ccc(NC(=O)c5cnccc5C(F)(F)F)cc4)c3)[nH]c12 was run?
The Inhibition was 60%.

With CCOc1c(CCNCCCCNCCc2ccc3ccccc3c2OCC)ccc2ccccc12.CS(=O)(=O)O as the compound, how does the Inhibition read?
Its Inhibition is 100%.

Which Inhibition does the source give for CCCc1cc(Cc2cnc(N)nc2N)cc(OCCCCCC(=O)O)c1OC.Cl here?
Its Inhibition is 8%.

O=C(Nc1ccc(OC2CCN(Cc3ccsc3)C2)c(Cl)c1)c1ccco1.O=C(O)C(F)(F)F (stereo not drawn) was tested. Which Inhibition did it give?
The Inhibition was 0%.

For CCOC(=O)c1ccc(NC(=O)c2ccccc2C(=O)O)cc1, which Inhibition is on record?
The Inhibition was 2%.

CC(=NNC(N)=O)C1=C(O)C(c2ccccc2)N(C2CCCCC2)C1=O (stereo not drawn) was tested. Which Inhibition did it give?
Its Inhibition is 59%.

O=C(/C=C/c1ccc(Cl)c(Cl)c1)NCCCCCN1CCCN(C(=O)Nc2ccc(OC(F)F)cc2)CC1 was tested. Which Inhibition did it give?
The Inhibition was 39%.

COc1cccc2c(NN=Cc3ccccc3F)ccnc12 was tested. Which Inhibition did it give?
The Inhibition was 6%.

Brc1ccccc1CNc1ccnc(NCCn2ccnc2)n1 was tested. Which Inhibition did it give?
The Inhibition was 72%.

With COC(=O)c1ccc(C2OC3(C(=O)c4ccccc4C3=O)C(OC)=C2Cl)cc1C(C)=O (stereo not drawn) as the compound, how does the Inhibition read?
The Inhibition was 0%.

How did the Inhibition turn out when O=C1Nc2cccc3c2C1(CCCCN1CCC(c2c(-c4ccc(F)cc4)[nH]c4ccccc24)CC1)CCC3 (stereo not drawn) was run?
The Inhibition was 25%.

N#CN1CC[C@@H](OC(=O)N[C@@H]2C[C@H]2c2ccccc2)C1 was tested. Which Inhibition did it give?
The Inhibition was 0%.

With Cl.O=C(NC1CCC(CCN2Cc3ccc(Br)cc3C2)CC1)c1cccc(-c2cccnc2)c1 (stereo not drawn) as the compound, how does the Inhibition read?
Its Inhibition is 14%.

Cc1cc(OCCCN2CCCCC2C)ccc1NC(=O)COc1ccc(Cl)cc1C(=O)c1cc(Cl)cc(C#N)c1 (stereo not drawn) was tested. Which Inhibition did it give?
Its Inhibition is 23%.

For COc1cccc(NC(=O)Nc2c(-c3cccc(C(F)(F)F)c3)c(C(F)(F)F)nn2C)c1, which Inhibition is on record?
The Inhibition was 2%.

CCOC(=O)N/N=C/[C@H](CCc1ccccc1)NC(=O)[C@H](CC(C)C)NC(=O)c1cc2cccc(OC)c2o1 was tested. Which Inhibition did it give?
Its Inhibition is 3%.

How did the Inhibition turn out when Fc1cccc(COc2ccc(-n3ccc4c(NCCCn5ccnc5)ncnc43)cc2Cl)n1 was run?
The Inhibition was 14%.

Which Inhibition does the source give for O=C(N[C@H]1CCN(Cc2ccc(OCCCN3CCCCC3)cc2)C1)c1ccc2ccccc2c1 here?
The Inhibition was 8%.

With COC(=O)c1cccc(CNCc2ccc(-c3cccc(-c4nc5ccccc5[nH]4)c3)cc2)c1.O=C(O)C(F)(F)F as the compound, how does the Inhibition read?
Its Inhibition is 5%.

How did the Inhibition turn out when O=C(C=Cc1ccc(Cl)c(Cl)c1)NCCCCCN1CCCC(CCCNC(=O)c2cccs2)C1 (stereo not drawn) was run?
Its Inhibition is 24%.

With O=C(Nc1ccccc1)N(Cc1ccccc1-c1cccc(CNCCc2ccccc2)c1)C1CCN(Cc2ccccc2)CC1.O=C(O)C(F)(F)F as the compound, how does the Inhibition read?
Its Inhibition is 95%.

Which Inhibition does the source give for CC(C)c1ccc2oc(-c3ccc(NC(=O)c4ccc([N+](=O)[O-])o4)cc3)nc2c1 here?
Its Inhibition is 99%.

CCCCCC(C)C(C)c1cc(O)c2c(c1)OC(C)(C)C=C2c1cc[n+]([O-])cc1 (stereo not drawn) was tested. Which Inhibition did it give?
Its Inhibition is 11%.

With COCCNCc1ccc(-c2ccc(CNc3ccc4ncccc4c3)cc2)cc1.O=C(O)C(F)(F)F as the compound, how does the Inhibition read?
The Inhibition was 41%.

For Cc1cc(C)c(C(=O)Nc2n[nH]c3nnc(-c4cccc(F)c4F)cc23)c(C)c1, which Inhibition is on record?
Its Inhibition is 0%.

Which Inhibition does the source give for COc1cc(Cc2cnc(N)nc2N)cc(OCC(C)(C)C(=O)O)c1OC here?
Its Inhibition is 0%.

How did the Inhibition turn out when COC(=O)c1cccc(NC(=O)NCCNc2ccnc(Nc3ccc(F)cc3)n2)c1 was run?
Its Inhibition is 10%.

How did the Inhibition turn out when Cc1nnc2c(NC(=O)NC3CCCC3)cc3cc(-c4ccc(CN5CCN(C)CC5)cc4)ccc3n12 was run?
The Inhibition was 100%.

From ChEMBL document CHEMBL1157539, “Thousands of chemical starting points for antimalarial lead identification” (Nature, 2010)
